Screens: PubChem, National Center for Advancing Translational Sciences (NCATS)
Sampled rows, rich in hits. Any-hit rate of the full collection: about 6%.
Pol III holo inh – inhibitors of bacterial DNA polymerase III holoenzyme | AID 603 | actives 0.25% (n = 71,000) | reconstituted DNA polymerase III holoenzyme replication, biochemical | Potency, µM (highest dose often 57.1 µM), for the others: at the highest dose activity change, negative = inhibition
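Reconstituted *E. coli* holoenzyme (0.35 nM Pol III, 1 nM beta, 154 nM SSB, 2 nM primase) was preincubated with compound for 15 min at RT. Synthesis on 1.4 nM ssM13Gori ran 35 min, then was stopped with PicoGreen/EDTA and read as dsDNA fluorescence.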
Tau fil binding – binders of human tau filaments; P10636; recombinant tau filaments, thioflavin S fluorescence, 15 h; filaments grown with octadecylsulfate alongside compound; Potency, µM (highest dose often 57.1 µM), inactives show at the top dose activity change, negative = inhibition; actives 2% (n = 71,000);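 note: actives lower thioflavin S fluorescence by blocking filaments or displacing dye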
Target sequence (P10636 whole entry, looked up): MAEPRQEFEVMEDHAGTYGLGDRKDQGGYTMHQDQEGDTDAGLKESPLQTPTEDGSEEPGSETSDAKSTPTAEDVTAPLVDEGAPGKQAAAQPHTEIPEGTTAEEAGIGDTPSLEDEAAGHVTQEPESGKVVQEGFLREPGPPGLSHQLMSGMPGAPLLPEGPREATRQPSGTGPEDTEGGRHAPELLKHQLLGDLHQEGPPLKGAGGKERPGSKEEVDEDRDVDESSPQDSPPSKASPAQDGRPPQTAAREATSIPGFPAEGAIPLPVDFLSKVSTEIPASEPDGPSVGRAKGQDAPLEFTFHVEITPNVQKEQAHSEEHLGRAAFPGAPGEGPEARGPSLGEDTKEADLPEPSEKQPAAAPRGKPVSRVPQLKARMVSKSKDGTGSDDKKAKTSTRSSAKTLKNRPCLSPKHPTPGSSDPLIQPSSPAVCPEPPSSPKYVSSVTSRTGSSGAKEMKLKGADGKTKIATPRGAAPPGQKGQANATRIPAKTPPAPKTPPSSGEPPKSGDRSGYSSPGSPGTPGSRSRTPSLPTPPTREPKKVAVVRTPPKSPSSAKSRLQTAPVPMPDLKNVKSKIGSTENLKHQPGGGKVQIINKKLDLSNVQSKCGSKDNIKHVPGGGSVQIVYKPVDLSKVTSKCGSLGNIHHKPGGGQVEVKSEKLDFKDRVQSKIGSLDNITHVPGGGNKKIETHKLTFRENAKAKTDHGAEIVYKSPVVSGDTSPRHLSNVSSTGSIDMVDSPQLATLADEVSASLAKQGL
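His-tagged recombinant human tau (exons 2, 3, 10; 1 uM final) fibrillized with 30 uM sodium octadecylsulfate, 15 h at 37 C, in pH 7.4 HEPES buffer with 10 uM thioflavine S and 5 mM DTT. Reduced ThS fluorescence (450/510 nm) marks activity.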
ERK AVP block – inhibitors of vasopressin-stimulated ERK signaling pathway; HEK293-V1b, vasopressin-stimulated pERK AlphaScreen; actives 0.99% (n = 72,000); Potency, µM (titrated, usually from 57.5 µM), for inactives: at the top dose activity, negative = inhibition, most hits filed as inhibitors; AID 995; note: nearly all actives have a fitted effect of over 55% in size
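HEK293 cells stably expressing V1b receptor, preincubated 30 min at 37 °C with compound, then stimulated 5 min with 25 nM vasopressin. Phospho-ERK by AlphaScreen SureFire after 5 h RT; normalized to DMSO and vasopressin; AC50 by Hill fit.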
15-hLO inh – blocks human 15-lipoxygenase activity. P16050. purified 15hLO-1, xylenol orange hydroperoxide absorbance. Potency, µM (titrated, usually from 57.1 µM), for inactives: at the top dose activity change, negative = inhibition, actives largely listed as inhibitors. actives 1.4% (n = 74,000); note: nearly all actives have a fitted effect of over 55% in size
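Hydroperoxide formed from arachidonic acid (50 uM) by purified human 15hLO-1 (40 nM) oxidizes ferrous iron, and the ferric-xylenol orange complex is read at 573 versus 405 nm. Compounds were preincubated 15 min; reaction ran 6 min at room temperature.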
Bst PK mod – modulators of Bacillus stearothermophilus pyruvate kinase | purified pyruvate kinase, luminescence ATP production; ribose 5-phosphate activator present at AC10 | Potency, µM | actives 1.2% (n = 51,000); in the data active = potency below about 11 µM; inconclusive = mostly about 12 µM to 25 µM;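 the screen sought inhibitors and activators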;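 note: scaled between full activation by ribose 5 phosphate and full inhibition by luteolin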
Luciferase inh – inhibitors of firefly luciferase; actives 2.2% (n = 72,000); Potency, µM (highest dose often 57.1 µM), inactives show top-dose activity change, negative = inhibition, most hits filed as inhibitors; purified firefly luciferase, luminescence, 8 min; note: nearly all actives have a fitted effect of over 40% in size
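Inhibition of light generation by firefly luciferase from ATP and luciferin was profiled with concentration-response curves per sample, ATP held at 10 uM within the enzyme's linear range. Plates were read by luminescence after an 8-minute ambient incubation.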
An asterisk follows results filed as active; i = inactive; ? = inconclusive; . = no result shown; [ ] = dose if it differs, or a comment. Unless noted, calls come from the whole dose curve; as a rule, active = well fitted curve in the direction sought with a large enough effect; inconclusive = small, poorly fitted or top-dose-only effect, or another doubt; inactive = no such curve, though single readings can be large; an effect the other way counts as inactive or inconclusive. Unless noted, % is set by controls: 0 for no effect and ±100 for the full control effect; potency is the fitted concentration of half-maximal effect.

SMILES	Pol III holo inh	Tau fil binding	ERK AVP block	15-hLO inh	Bst PK mod	Luciferase inh
C[C@@H](C(=O)O)c1ccc(C[C@@H]2CCCC2=O)cc1	-1%	2%	14%	6%	.	0%
Cc1ccc(-c2ccc(OCC(=O)N3CCOCC3)cc2)cc1	-7%	11%	-6%	4%	.	13µM*
Cc1noc(C)c1-c1nc(NCc2cccs2)c2ccccc2n1	0%	83%	?	13µM*	.	-3%[2.29 µM]
CCOc1ccccc1N1CCN(c2nc3ccccc3nc2C(C#N)C(=O)OC)CC1 (configuration not stated)	.	.	.	.	>26	-1%[25.5 µM]
Cc1nc(NCc2ccccc2)c2nc(-c3ccccc3)n(CCN3CCOCC3)c2n1	1%	7%	9%	20µM*	.	.
CC(C)(Oc1ccc(-c2cccc3ccccc23)cc1)C(=O)O	-3%[11.4 µM]	7%[11.4 µM]	-3%[11.5 µM]	5%[11.4 µM]	.	2%[11.4 µM]
COc1ccccc1-c1nc(-c2ccc(Br)cc2)no1	1%	72%	18%	3%	.	13µM*
OCCN1CCN(c2nc(N3CCCCC3)nc(N3CCCCC3)n2)CC1	-13%[11.4 µM]	4µM*	12%	0%[11.4 µM]	.	1%
Cc1cccc(S(=O)(=O)c2c(N)n(/N=C/c3ccco3)c3nc4ccccc4nc23)c1	-4%	-28%	-12%	-21%	.	0%
CCCCOc1cccc(C(=O)Nc2ccc(N3CCN(CC)CC3)cc2)c1	-6%	20µM*	-21%	-8%	>57	-3%
O=C(c1ccccc1)c1ccc(N2CCOCC2)c(F)c1	6%	-22%	?	32µM*	.	?
Cc1ccccc1Cn1c(CN2CCN(c3ccc(F)cc3)CC2)nc2c1c(=O)n(C)c(=O)n2C	208%	i	.	20µM*	.	-2%
COCCn1c(=O)c(-c2ccc(F)cc2)nc2cnc(N3CCOCC3)nc21	-7%	9%	3%	-9%	.	-1%[11.4 µM]
Cc1ccc(C)c(C(=O)c2c(C)nc3sccn23)c1	-5%	-8%	?	16µM*	>57	5%
COc1cc([C@@H](O)CO)ccc1OS(=O)(=O)O	-2%	-1%	-15%	9%	.	-2%
N[C@H](CS(=O)O)C(=O)O	2%	-2%	.	.	.	0%
COc1ccc(C(=O)Nc2nc(-c3cccs3)cs2)cc1	-6%	8%	?	-25%	?	16µM*
Cc1ccc(-c2ccc(SCC(=O)Nc3nonc3C)nn2)cc1	-2%	-2%	-14%	-8%	.	7.9µM*
NCCCC(=O)N1c2ccccc2Sc2ccccc21	1%	?	?	5%	.	2%
Clc1ccccc1-c1cc(NCc2ccccc2)ncn1	-2%	7%	25µM*	?	.	1%[2.29 µM]
COc1cc2cc(C(c3nnnn3C(C)(C)C)N3CCc4ccccc43)c(=O)[nH]c2cc1OC (configuration not stated)	-1%	8%	-26%	-15%	>57	-3%
CC(=O)O[C@H]1C(=O)[C@@]2(C)[C@H]([C@H](OC(=O)c3ccccc3)[C@]3(O)C[C@H](OC(=O)[C@H](O)[C@@H](NC(=O)c4ccccc4)c4ccccc4)C(C)=C1C3(C)C)[C@]1(OC(C)=O)CO[C@@H]1C[C@@H]2O	-3%	-24%	13%	-2%	.	16µM*
O=[N+]([O-])c1ccc(S(=O)(=O)Cc2ccccc2)c2nonc12	-2%[11.4 µM]	-24%[11.4 µM]	-22%[11.5 µM]	?	.	-9%[11.4 µM]
CCn1cc(C(=O)O)c(=O)c2ccc(Cc3ccccc3)nc21	-3%	-3%	.	.	.	3%
CCNc1ncc2nc(C)c(=O)n(C3CC3)c2n1	-1%	1%	?	0%	.	1%[11.4 µM]
CN(C)CCC[C@@H]1c2ccccc2Oc2ccc(C(F)(F)F)cc21	-11%[11.4 µM]	-12%[11.4 µM]	-4%[11.5 µM]	7%[11.4 µM]	.	0%[11.4 µM]
